# The whole screen tested about 330,000 compounds, of which about 1,900 (0.58%) were called active. Not shown: some 4% with an inconclusive outcome. Cut-off read from the data, not from the text of the source: inconclusive = inhibition above about 70% without an active follow-up result; inactive = below that. Only a sample is shown. Entries with a potency or affinity are not part of this list.
# Assay: M. tuberculosis growth inhibition, HTS (AID 449762);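 note: bacterial growth assessed after seven days of incubation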
# Settings: M. tuberculosis H37Rv growth inhibition, 7H9 media; at 25 µM; active compounds read high
row,SMILES,inhibition
1,Cc1cc(C)c(C(N)=O)c(SCC(=O)c2cc(C)c(C)cc2C)n1,5.89% (inactive)
2,Cc1ccc(C(=O)CSc2nc(C)cc(C)c2C(N)=O)cc1,69% (inactive)
3,CN(C)c1oc(-c2ccc(Cl)cc2)nc1S(=O)(=O)c1ccccc1,3.09% (inactive)
4,COc1ccc(CS(=O)(=O)CC(C)(O)c2ccc(Cl)cc2)cc1 (centres undefined),8.74% (inactive)
5,Cc1cc(C)n(-c2ccc(C(=O)OCC(=O)Nc3cc(S(C)(=O)=O)ccc3Cl)cc2)n1,9.43% (inactive)
6,CC(/C=N\NC(=O)c1cc(C)oc1C)=C\c1ccccc1,5.28% (inactive)
7,Cc1cc(C(=O)N/N=C/C(Cl)=C/c2ccccc2)c(C)o1,2.89% (inactive)
8,COC(=O)c1cc(NC(=O)c2ccc(-c3ccccc3)cc2)ccc1Cl,-0.43% (inactive)
9,CC(C)c1ccc(C(=O)CSc2ncn[nH]2)cc1,-3.26% (inactive)
10,O=C(CSc1ncn[nH]1)NCc1ccc(Cl)cc1,23.7% (inactive)
11,Cc1ccc2c(c1)Oc1ccc([N+](=O)[O-])cc1C(=O)N2,3.53% (inactive)
12,Cc1ccc2c(c1)Oc1ccc(NC(=O)CCCl)cc1C(=O)N2,11.1% (inactive)
13,Cc1ccc(Cn2c(N)c(S(=O)(=O)c3cccs3)c3nc4ccccc4nc32)cc1,-12% (inactive)
14,COc1ccc(C(CNC(=O)COc2ccc(-c3ccccc3)cc2)N2CCOCC2)cc1 (centres undefined),-6.25% (inactive)
15,N/C(=N\[N+](=O)[O-])N1CCN(C(=O)c2ccccc2)CC1,-7.03% (inactive)
16,Cc1ccc(S(=O)(=O)Nc2cccc3ncccc23)cc1,0.6% (inactive)
17,Cc1ccc(S(=O)(=O)Nc2ccnc3ccccc23)cc1,-5.18% (inactive)
18,O=S(=O)(c1ccc(=S)[nH]c1)N1CCCC1,-0.36% (inactive)
19,CC(CCc1ccccc1)NC(=O)CCNC(=O)c1ccccc1Cl (centres undefined),0.74% (inactive)
20,O=C(CCSCc1ccccc1F)NCc1cccnc1,12.2% (inactive)
21,O=C(Nc1nc2c(s1)CCCC2)c1cc(-c2ccccc2)nc2ccccc12,65.5% (inactive)
22,O=C(Nc1nc2c(s1)CCCC2)c1cc(-c2ccncc2)nc2ccccc12,-5.59% (inactive)
23,COc1ccc(-c2ccc3oc(-c4ccc(OC)cc4)c(C#CC4(O)CCCCC4)c3c2)cc1,61.2% (inactive)

row,SMILES,inhibition
1,COc1ccc(-c2oc3ccc(-c4ccc(OC)nc4)cc3c2-c2ccc(OC)cc2)cc1,3.96% (inactive)
2,CCC(C)(C)NC(=O)C(c1cccs1)N(C(=O)c1ccn[nH]1)c1cccc(OC)c1 (centres undefined),-8.05% (inactive)
3,Cc1nn(-c2cc(N3CCCC3)ccc2[N+](=O)[O-])c(=O)c2ccccc12,-3.75% (inactive)
4,CN1CCN(c2ccc([N+](=O)[O-])c(-n3nc(-c4ccccc4)c4ccccc4c3=O)c2)CC1,38.4% (inactive)
5,COc1cc(C=O)ccc1OCC(=O)N1CCOCC1,-0.06% (inactive)
6,CCc1nc2c(c(=O)[nH]1)C(CC)(CC)Cc1ccccc1-2,5.03% (inactive)
7,CCC1(CC)Cc2ccccc2-c2nc(CN3CCOCC3)[nH]c(=O)c21,51.6% (inactive)
8,O=C(Nc1cccc(S(=O)(=O)N2CCCC2)c1)c1cc(=O)[nH]c2ccccc12,-4.61% (inactive)
9,Cc1nc2ccc(NC(=O)c3ccccc3)cc2s1,3.89% (inactive)
10,Cc1nc2ccc(Oc3ccccc3)cc2s1,7.08% (inactive)
11,Cn1c(=O)n(C)c2cc(NC(=O)c3cc4ccccc4o3)ccc21,6.91% (inactive)
12,COc1ccc(-n2cc(CNCCCn3ccnc3)c(-c3ccccc3Cl)n2)cc1,13.2% (inactive)
13,COc1ccc(-n2cc(CNCCc3nc(C)cc(C)n3)c(-c3ccccc3Cl)n2)cc1,68.4% (inactive)
14,COc1ccc(OCCN2C(=O)c3ccccc3C2=O)c([N+](=O)[O-])c1,-4.41% (inactive)
15,COc1cc2[nH]c(C(=O)NCCc3ccccc3)cc2c(OC)c1OC,0.36% (inactive)
16,COC(=O)c1cnn(-c2ccc(C)c(C)c2)c1-n1cccc1,3% (inactive)
17,Cc1c(Cl)ccc2c1NC(=O)[C@]21N[C@@H](CCC(N)=O)[C@H]2C(=O)N(c3ccc(F)cc3)C(=O)[C@H]21,-5.78% (inactive)
18,Cc1c(Cl)ccc2c1NC(=O)C21NC(CCC(N)=O)[C@H]2C(=O)N(c3ccc(Cl)cc3)C(=O)[C@H]21 (some centres undefined),-9% (inactive)
19,CC(=O)N(C)c1ccc(OCC(O)Cn2c(C)nc3ccccc32)cc1 (centres undefined),0.96% (inactive)
20,CCC(c1nnc(SCC(=O)Nc2cc(S(C)(=O)=O)ccc2Cl)n1Cc1ccccc1)N(C)C (centres undefined),-14.3% (inactive)
21,C=CCSc1n[nH]c(-c2ccc(OC)cc2)n1,-6.49% (inactive)
22,C=CCSc1n[nH]c(-c2ccc(OCCC)cc2)n1,56.7% (inactive)
23,Cc1ccc(NC(=O)c2ccc(OC(=O)COc3ccc(Cl)c(C)c3)cc2)cc1,-2.96% (inactive)

row,SMILES,inhibition
1,COc1ccc(Cc2[nH]n3c(=O)c(Cl)c(C)nc3c2-c2ccccc2)cc1,35.3% (inactive)
2,O=C(Cn1nc(CNc2ccc(Br)cc2)[n+]2c1CCCCC2)c1ccc([N+](=O)[O-])cc1,64.9% (inactive)
3,O=C(Cn1nc(CNc2ccc(Cl)cc2)[n+]2c1CCCCC2)c1ccccc1,0.81% (inactive)
4,CCCCN1C(=O)C(=O)N(c2ccccc2)C1=S,5.31% (inactive)
5,COC(=O)CN(C(=S)Nc1ccc(F)cc1)C1CC(=O)N(c2ccccc2)C1=O (centres undefined),5.39% (inactive)
6,O=C(O)/C(=C\c1ccc2ccccc2c1)c1cccc2ccccc12,2.24% (inactive)
7,COc1ccc(/C=C2\Sc3ccc(C(=O)N4CCCC4)cc3N(C)C2=O)cc1OC,7.11% (inactive)
8,CN1C(=O)/C(=C/c2ccccc2Cl)Sc2ccc(C(=O)N3CCCC3)cc21,69.8% (inactive)
9,Cn1ncc([N+](=O)[O-])c1C(=O)Nc1ccc(-c2nc3ccccc3o2)cc1,1.46% (inactive)
10,COc1ccc(/C=C/C(=O)NCCOc2ccc(C)cc2)cc1,-2.38% (inactive)
11,NC(=O)CC(NC(=O)c1ccccc1)c1ccc(NC2CCCC2)c([N+](=O)[O-])c1 (centres undefined),0.75% (inactive)
12,CN(C)CCCn1c2c(c(SCC(=O)Nc3cccc4ccccc34)nc1=O)CCC2,0.83% (inactive)
13,c1ccc(C[C@H]2CNCCN2CCc2cccc3ccccc23)cc1,53.6% (inactive)
14,Fc1cccc(CCN2CCNC[C@@H]2Cc2ccccc2)c1,-4.28% (inactive)
15,CCOC(=O)N1CCC(NC(=O)C2CCN(S(=O)(=O)c3cnc[nH]3)CC2)CC1,-6.34% (inactive)
16,Cc1ccc(S(=O)(=O)N2CCN(C(=O)Cn3c(=O)oc4ccccc43)CC2)c(C)c1,3.86% (inactive)
17,CC(C)N(C(=O)[C@H]1CC(CC(=O)NCc2ccco2)C(=O)N2CCc3c([nH]c4ccccc34)[C@]12C)C(C)C (some centres undefined),2.78% (inactive)
18,O=S(=O)(c1ccc(F)cc1)n1ccc2cccnc21,4.44% (inactive)
19,Nc1ccc(-c2nc3ccccc3o2)cc1,49% (inactive)
20,Cc1nc2ccc(-c3nc4ccccc4o3)cc2[nH]1,8.75% (inactive)
21,COc1ccc(/C=N/NC(=O)c2cc3c(ccc4ccccc43)o2)cc1OC,11.8% (inactive)
22,Cc1ccc2nc(N3C(=O)C(O)=C(C(=O)c4cc5ccccc5o4)C3c3cccs3)sc2c1 (centres undefined),-1.99% (inactive)
23,Cc1ccc2nc(N3C(=O)C(O)=C(C(=O)c4ccco4)C3c3cccs3)sc2c1 (centres undefined),-7.92% (inactive)

row,SMILES,inhibition
1,COc1ccc(CNC(=O)c2cccc(NC3=NC4CS(=O)(=O)CC4S3)c2)cc1 (centres undefined),-9.1% (inactive)
2,CC[n+]1ccccc1/C=C1\Sc2ccc(C)cc2N1C,6.67% (inactive)
3,CCN1/C(=C/C=C/C=C/C=C/c2sc3ccccc3[n+]2CC)Sc2ccccc21,5.11% (inactive)
4,Cc1cc(C)n(-c2ccc(Cl)c(C(=O)OCC(=O)N3CCCCC3C)n2)n1 (centres undefined),-1.17% (inactive)
5,C/C(=N\NC(=O)c1nnn(-c2nonc2N)c1CN(C)c1ccccc1)c1ccc(O)cc1,-0.5% (inactive)
6,C/C(=N\NC(=O)c1nnn(-c2nonc2N)c1CN(C)c1ccccc1)c1ccccc1O,12.9% (inactive)
7,Cc1ccc(C)c(OC(=O)C2CSC3(C)CCC(=O)N23)c1C (centres undefined),-8.22% (inactive)
8,Cc1ccc(NS(=O)(=O)c2ccc(Cl)c(C(=O)Nc3ccccc3-c3nc4ccccc4[nH]3)c2)cc1C,4.41% (inactive)
9,CCC(NC(=O)c1ccccc1NC(=O)c1ccco1)C(=O)NNC(=O)c1ccc(OC)cc1 (centres undefined),-4.34% (inactive)
10,O=C(Nc1cc(Cl)cc(Cl)c1)C1C2C=CC3(O2)C1C(=O)N(CCCN1CCOCC1)C3C(=O)NC1CCCCC1 (centres undefined),-1.97% (inactive)
11,CCOC(=O)Cn1c(Br)nc2c1c(=O)[nH]c(=O)n2C,2.17% (inactive)
12,Cc1[nH]nc2c1C(c1ccc(-c3ccccc3C#N)o1)C(C#N)=C(N)O2 (centres undefined),16.8% (inactive)
13,Cc1ccc(C2C(C#N)=C(N)Oc3n[nH]c(C)c32)cc1 (centres undefined),2.2% (inactive)
14,CCN(c1ccccc1)S(=O)(=O)c1ccc(C(=O)Nc2ccncc2)cc1,48.8% (inactive)
15,Cc1ccc2ncnc(NCCC(=O)O)c2c1,-11.8% (inactive)
16,NC(=O)CSc1nnc(NC(=O)c2ccc(S(=O)(=O)N3CCCCC3)cc2)s1,4.86% (inactive)
17,COc1cc2cnc(-c3ccccc3)c(-c3cc(OC)c(OC)c(OC)c3)c2cc1OC,27.5% (inactive)
18,Fc1ccc2cnc(-c3ccccc3)c(-c3ccc(C(F)(F)F)cc3)c2c1,39.5% (inactive)
19,CCOc1ccc(OCCCC(=O)NC2=NCCS2)cc1,1.39% (inactive)
20,CC(C)(C)c1ccc(OCCC(=O)NC2=NCCS2)cc1,48.1% (inactive)

# — PubChem BioAssay AID449762 (Southern Research Specialized Biocontainment Screening …, 2010)
